From PubChem BioAssay (NCATS) come the findings set out here.

Structures are written as SMILES.

The experiment in a line: qHTS profiling of the MIPE4 collection as inhibitors of Plasmodium falciparum (DD2) proliferation (Rep 2) (AID 743346). Conditions: P. falciparum Dd2 in erythrocytes, SYBR Green DNA, 72 h; at 28.5 µM unless noted. The text has this: Plasmodium falciparum is a virulent malarial parasite that kills 1-2 million people worldwide each year. Transmitted by mosquitoes, the sporozoite form of the parasite enters the blood stream to infect hepatocytes, where they become merozoites that infect red blood cells (erythrocytes). Within erythrocytes, merozoites begin a […] cycle of growth and division, after which the parasite is released to infect new red blood cells. Gametocytes, which form within erythrocytes as well, circulate in the bloodstream and are ingested by the mosquito, thereby completing the life cycle. To profile malarial isolates for differential chemical responses and to identify inhibitors of malarial growth, an assay that measures P. falciparum growth and replication within erythrocytes was employed. This assay uses a DNA binding fluorescent dye (SYBR Green) to detect parasite DNA following cell lysis. Because mature erythrocytes lack DNA, only Plasmodium-derived DNA is detected.
The SYBR Green viability assay was adapted from a method described previously (Plouffe et al., 2008). For screening 3 ul culture medium was dispensed into 1536 well black clear bottom plates (Aurora Biotechnologies) using a Multidrop Combi (Thermo Fisher Scientific Inc.), 23 nL compounds in DMSO were added by a pin tool (Kalypsys), and 5 ul of erythrocytes infected with P. falciparum (0.3% parasitemia, 2.5% hematocrit final concentration) were added. The plates were incubated at 37 C in a humidified incubator in 5% CO2 for 72 h, and 2 ul lysis buffer (20 mM Tris HCl, 10 mM EDTA, 0.16% saponin, 1.6% triton X, 10X SYBR Green I supplied as 10,000X […] by Invitrogen) was added to each well. The plates were mixed for 25 sec with gentle shaking and incubated overnight at room temperature in the dark. The following morning, fluorescence intensity at 485(14) nm excitation and 535(25) nm emission wavelengths was measured on an EnVision (Perkin Elmer) plate reader. Plate reads were normalized relative to the control inhibitor (0.29 uM artemisinin) and vehicle (DMSO) wells present on each plate and then corrected by an algorithm using vehicle-only control plates at the beginning and end of the compound plate stack.
On to `C[C@@H](NC(=O)c1ncnc(N)c1Cl)c1ncc(C(=O)Nc2cc(C(F)(F)F)c(Cl)cn2)s1`, for which the parasite growth, % of control (lower = inhibition) was 58.8%.

On to `Cc1ccc(NC(=O)c2ccc(CN3CCN(C)CC3)cc2)cc1Nc1nc(-c2cccnc2)cs1`, for which the parasite growth, % of control (lower = inhibition) was 12.5%.

Take `Cc1cnc(-c2cc(N3CCN(C(=O)CCS(C)(=O)=O)CC3)ncc2Cl)c(C)c1`: the parasite growth, % of control (lower = inhibition) came out at 110%.

As for `CC(C)CNc1ccnc(NCc2csc(-c3ccccc3)n2)n1`, the parasite growth, % of control (lower = inhibition) is 25%.

As for `COc1nccc(-c2c(-c3ccc(F)cc3)ncn2C2CCNCC2)n1`, the parasite growth, % of control (lower = inhibition) came out at 41%.

As for `O=C1C(CCC(O)c2ccc(F)cc2)C(c2ccc(O)cc2)N1c1ccc(F)cc1` (stereo not given), the parasite growth, % of control (lower = inhibition) worked out at 36.6%.

Turning to `Cc1c(C(=O)Nc2ccc(N3C[C@@H](C)O[C@@H](C)C3)nc2)cccc1-c1ccc(OC(F)(F)F)cc1`, the parasite growth, % of control (lower = inhibition) is 54.1%.

As to `CN(C)CCCNC(=O)c1ccc(-c2cc(O)c3ncccc3c2)cc1`, the parasite growth, % of control (lower = inhibition) was 23.5%.

On to `CN(C)CC[C@H](CSc1ccccc1)Nc1ccc(S(=O)(=O)NC(=O)c2ccc(N3CCN(Cc4ccccc4-c4ccc(Cl)cc4)CC3)cc2)cc1[N+](=O)[O-]`, for which the parasite growth, % of control (lower = inhibition) came to 31.1%.

Regarding `O=C(NCCCCN1CCOCC1)c1cc2ccccc2o1`, the parasite growth, % of control (lower = inhibition) was found to be 41.5%.

Consider `O=C(c1ccc(C(=O)N2CCC(N3CCCC3)CC2)c(Nc2ccccc2)c1)N1CCC(N2CCCC2)CC1`, for which the parasite growth, % of control (lower = inhibition) was 33.2%.

For the compound `O[C@@H](COc1cccc2ncccc12)CN1CCN(C2c3ccccc3[C@@H]3[C@H](c4ccccc42)C3(F)F)CC1` (stereo not given in full), the parasite growth, % of control (lower = inhibition) is 54.1%.

Consider `CO[C@@H]1C(N(C)C(=O)c2ccccc2)C[C@H]2O[C@]1(C)n1c3ccccc3c3c4c(c5c6ccccc6n2c5c31)C(=O)NC4=O` (stereo not given in full), for which the parasite growth, % of control (lower = inhibition) stood at 122%.

Regarding `Cc1cc(-c2ncc(CC(=O)Nc3ccc(-c4cnccn4)cn3)cc2C)ccn1`, the parasite growth, % of control (lower = inhibition) was 71.8%.

For `O=C1NC(=O)C(=Cc2ccc(-c3ccc(F)cc3O)o2)S1`, the parasite growth, % of control (lower = inhibition) is 61.3%.

`O=S(=O)(O)c1ccc2cc(N=Nc3cc(S(=O)(=O)O)c4cccnc4c3O)ccc2c1`: the parasite growth, % of control (lower = inhibition) is 77.8%.

Regarding `O=C(O)Cc1cccc(OCCCN(Cc2cccc(C(F)(F)F)c2Cl)CC(c2ccccc2)c2ccccc2)c1`, the parasite growth, % of control (lower = inhibition) amounted to 18.9%.

For `N#CC(c1ccnc(NCCc2cccnc2)n1)c1nc2ccccc2s1` (stereo not given), the parasite growth, % of control (lower = inhibition) stood at 15.5%.

Turning to `NC[C@H]1O[C@H](O[C@@H]2[C@@H](O)[C@@H](O[C@H]3O[C@H](CO)[C@@H](O)[C@H](N)[C@@H]3O)[C@H](N)C[C@@H]2N)[C@H](O)[C@@H](O)[C@H]1O`, the parasite growth, % of control (lower = inhibition) was 80.6%.

As to `CNC(=O)c1ccc2c(C(=Nc3cccc(CN(C)C)c3)c3ccccc3)c(O)[nH]c2c1`, the parasite growth, % of control (lower = inhibition) worked out at 15.2%.

For `COc1cc2ncn(-c3cc(OCc4ccccc4S(C)(=O)=O)c(C#N)s3)c2cc1OC`, the parasite growth, % of control (lower = inhibition) amounted to 75.9%.

As for `CC1(C)[C@H]2CC[C@]3(C)[C@@H](C(=O)C=C4[C@@H]5C[C@@](C)(C(=O)O)CC[C@]5(C)CC[C@]43C)[C@@]2(C)CC[C@@H]1O`, the parasite growth, % of control (lower = inhibition) was 84.9%.

Take `Cc1ccc(S(=O)(=O)Nc2nc3ccccc3nc2Nc2ccc3nsnc3c2)cc1`: the parasite growth, % of control (lower = inhibition) amounted to 36% [at 9.64 µM].

`COc1cc(N2CCN(C)CC2)ccc1Nc1nc(N)c(C(=O)c2c(Cl)cccc2Cl)s1`: the parasite growth, % of control (lower = inhibition) is 14.6%.

For the compound `N#Cc1c(N(CC(=O)O)CC(=O)O)sc(C(=O)O)c1CC(=O)O`, the parasite growth, % of control (lower = inhibition) came out at 139%.

Take `COc1ccnc(CS(=O)c2nc3ccc(OC(F)F)cc3[nH]2)c1OC` (stereo not given): the parasite growth, % of control (lower = inhibition) came out at 99%.

In the case of `C[C@@H]1O[C@@H](O[C@H]2CC[C@@]3(C)[C@H](CC[C@@H]4[C@H]3C[C@@H](O)[C@]3(C)[C@@H](C5=CC(=O)OC5)CC[C@]43O)C2)C[C@H](O)[C@@H]1O[C@H]1C[C@H](O)[C@H](O[C@H]2C[C@H](O)[C@@H](O)[C@@H](C)O2)[C@H](C)O1` (stereo in doubt), the parasite growth, % of control (lower = inhibition) amounted to 67.5% [at 57.5 µM].

On to `O=C(c1ccc(C=Cc2n[nH]c3ccccc23)cc1)N1CCNCC1`, for which the parasite growth, % of control (lower = inhibition) worked out at 22.9%.

For the compound `Cn1c(=O)c(Oc2ccc(F)cc2F)cc2cnc(NC3CCOCC3)nc21`, the parasite growth, % of control (lower = inhibition) turned out to be 48.3%.

Turning to `CN(C)S(=O)(=O)c1ccc2c(c1)C(=Cc1cc3c([nH]1)CCCC3)C(=O)N2`, the parasite growth, % of control (lower = inhibition) was found to be 30%.

As to `Cc1ccccc1C(C(=O)NC1CCCCC1)N(C(=O)CNc1ccc(C#N)cc1)c1cccc(F)c1` (stereo not given), the parasite growth, % of control (lower = inhibition) is 75.5%.

In the case of `N#CC(=C1Nc2ccccc2S1)c1ccnc(OCc2ccc(CN3CCOCC3)cc2)n1`, the parasite growth, % of control (lower = inhibition) is 35.2%.

In the case of `NS(=O)(=O)c1cc(Cl)c(Cl)c(S(N)(=O)=O)c1`, the parasite growth, % of control (lower = inhibition) came out at 88.2%.

Regarding `CN(C)c1ccccc1CN1CCCN(Cc2ccccc2N(C)C)C1c1ccncc1`, the parasite growth, % of control (lower = inhibition) is 11.1%.

For the compound `COc1ccc(-c2oc3c(CC=C(C)C)c(O)cc(O)c3c(=O)c2O)cc1`, the parasite growth, % of control (lower = inhibition) amounted to 11.9%.

With `Cc1ccc(C(=O)N(CCCN)[C@@H](c2nc3cc(Cl)ccc3c(=O)n2Cc2ccccc2)C(C)C)cc1`, the parasite growth, % of control (lower = inhibition) is 13.3%.

For `Cc1ccccc1-n1c(Cn2nc(-c3cccc(O)c3)c3c(N)ncnc32)nc2cccc(C)c2c1=O`, the parasite growth, % of control (lower = inhibition) turned out to be 15%.

`COc1ccc2c(c1)c(C1=C(c3c[nH]c4ccccc34)C(=O)NC1=O)cn2CCCN(C)C`: the parasite growth, % of control (lower = inhibition) is 12.5%.

As for `CC(C)(OCc1nn(Cc2ccccc2)c2ccccc12)C(=O)O`, the parasite growth, % of control (lower = inhibition) turned out to be 96.9%.

On to `CO[C@H]1/C=C\O[C@@]2(C)Oc3c(C)c(O)c4c(O)c(c5c(nc6cc(C)ccn65)c4c3C2=O)NC(=O)C(C)=CC=C[C@H](C)[C@H](O)[C@@H](C)[C@@H](O)[C@@H](C)[C@H](OC(C)=O)[C@H]1C`, for which the parasite growth, % of control (lower = inhibition) came to 7.3%.
